PubChem BioAssay
A number with no mark means an inactive call. Active and inactive are the calls of the source.

Assay: basal CRE-LacZ reporter activity in PC12 – cell-based, unstimulated, primary screen (AID 1145)
Conditions: no forskolin, luminescence, 4.5 h, higher = more signal, called active from +8 up or from −8 down

SMILES | z-score
CCOC(=O)C1=CC[C@@H](c2ccc(OC)cc2)N(S(=O)(=O)c2ccc(C)cc2)[C@H]1c1ccc(C)cc1 | -0.415
CCOC(=O)C[C@H]1[C@H](OC(=O)Cc2ccc3c(c2)OCO3)[C@@H](NC(=O)c2ccc3ccccc3n2)c2cc(OCCCO)ccc2N1C(=O)Cc1ccc(OC)cc1 | 3.29
CC(C)(C)N1CC=CC23O[C@@H]4C=CCOC(=O)[C@@H]4[C@H]2C(=O)N(CCO)[C@@H]3C1=O (stereo not given in full) | 0.744
CCOC(=O)C1=CC[C@@H](c2ccc(OC)cc2)N(S(=O)(=O)c2ccc(C)cc2)[C@H]1CC | -0.882
COc1ccc(NN2C(C(O)c3ccc(I)cc3)C=CC3C(=O)N(C4CCCCC4)C(=O)C32)cc1 (stereo not given) | 0.435
C=CCOC(=O)[C@H]1[C@@H]2C(=O)O[C@@H](c3ccccc3)[C@@H](c3ccccc3)N2[C@@H](c2ccc(OCCOC(=O)[C@@H]3C[C@@H]4C(=O)N[C@@H](CCCC[N+](C)(C)C)C(=O)N4[C@@H]3c3ccc(O)cc3)cc2)[C@]12C(=O)Nc1ccc(I)cc12 | 0.553
Cc1ccc(S[C@]2(C(=O)NCc3ccccc3)CC(=O)N(Cc3ccccc3C(F)(F)F)[C@@H]2c2ccc(CO)cc2)cc1 | -0.0888
CC(C)=CCCC(C)=CC(O)C1C=CC2C(=O)NC(=O)C2N1Nc1ccccn1 (stereo not given) | -0.333
O=C1O[C@H](c2ccccc2)[C@H](c2ccccc2)N2[C@H]1[C@@H](C(=O)O)[C@]1(C(=O)Nc3ccc(C#CCCO)cc31)[C@H]2c1ccc(OCCO)cc1 | 1.17
C=CCN1C(=O)[C@@]2(O[C@@H](CCn3cc([C@H](O)c4ccccc4)nn3)[C@H]([Si](C)(C)c3ccc(OC)cc3)[C@H]2C)c2cc(N3C(=O)c4cccc5cccc3c45)ccc21 | 9.39 (active)
NC(=O)NCC#Cc1ccc2c(c1)[C@]1(C(=O)N2)[C@H](c2ccc(OCCO)cc2)N2[C@H](c3ccccc3)[C@H](c3ccccc3)OC(=O)[C@H]2[C@@H]1C(=O)O | 0.155
CO[C@H]1O[C@H](CO)[C@@H](OC(=O)Nc2ccc3c(c2)OCO3)[C@H](OC(=O)Nc2ccccc2-c2ccccc2)[C@H]1OC(=O)Nc1ccccc1-c1ccccc1 | 1.5
CC1CC/C=C\[C@H]2OC34C=CCN(c5ccc6ccccc6c5)C(=O)[C@H]3N(C(C)CO)C(=O)[C@@H]4C2C(=O)O1 (stereo not given in full) | -0.0899
COC(=O)[C@@]1(Cc2ccc(OC)cc2)[C@H]2c3cc(C(=O)N4CCCC4)n(Cc4ccc(C(F)(F)F)nc4)c3C[C@H]2CN1C(=O)c1ccccc1 | -0.372
Cc1ccc(C(C)CC(O)C2C=CC3C(=O)N(C)C(=O)C3N2Nc2ccccc2)o1 (stereo not given) | 0.25
C=CC[C@@]1(C(=O)N(C)C)N=C(c2ccc(OCCCO)cc2)O[C@@H]1c1ccccc1CN=[N+]=[N-] | 0.754
COC(=O)[C@@]1(Cc2ccccc2)[C@H]2c3cc(C(=O)N4CCCC4)n(Cc4ccc(OC)c(OC)c4)c3C[C@H]2CN1C(=O)c1ccccc1 | 0.39
N#Cc1ccc(NN2C(C(O)C3CC=CCC3)C=CC3C(=O)N(c4ccccc4)C(=O)C32)cc1 (stereo not given) | 0.629
C=C(C)[C@@H]1CC=C(C(O)C2C=CC3C(=O)N(c4ccccc4)C(=O)C3N2Nc2ccc([N+](=O)[O-])cc2)CC1 (stereo not given in full) | -0.527
COc1ccc([Si](C)(C)[C@H]2[C@H](CCO)O[C@@]3(C(=O)N(Cc4cccc(N(C=O)c5ccccc5)c4)c4ccccc43)[C@@H]2C)cc1 | -0.417
CCCCC(O)C1C=CC2C(=O)N(c3ccccc3)C(=O)C2N1Nc1ccc([N+](=O)[O-])cc1 (stereo not given) | -0.219
COc1ccc([Si](C)(C)[C@@H]2[C@@H](CC(=O)N3CCC[C@H]3CO)O[C@]3(C(=O)N(Cc4ccc(N5CCOC5=O)cc4)c4ccccc43)[C@H]2C)cc1 | 2.4
CC(C)NC(=O)[C@@H]1c2ccccc2C(=O)N(Cc2ccccc2C(F)(F)F)[C@H]1c1ccc(CO)cc1 | -0.179
CCCCCC1=C2CNC(Cc3ccccc3)(C(=O)OC)C=C2C(C)C1=O (stereo not given) | 0.4
CN(C)c1ccc(C(O)C2C=CC3C(=O)N(Cc4ccccc4)C(=O)C3N2n2cnnc2)cc1 (stereo not given) | -1.09
